Test results published in the supplement of paper PMC10338343.
± gives the standard deviation.

System: EfPiwi piRISC loaded with piRNA #1 (26 nt)
Test: pre-steady-state target cleavage rate (min^-1); auxiliary factor: 500 nM Ephydatia muelleri Gtsf1; guide: piRNA #1 5'p-UGAGGUAGUAGGUUGUAUAGUAUCCA; MIWI and MILI are mouse PIWI proteins and EfPiwi is from a freshwater sponge; tags in brackets are library labels; higher = faster piRNA-guided slicing of the target
Summary of the method: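 Cleave-'n-Seq: a transcribed, DNA-blocked target RNA library (0.1 nM) was mixed with 1 nM active affinity-purified piRISC carrying one synthetic guide, with or without 500 nM GTSF1 partner protein, in HEPES–potassium acetate buffer at 33 °C for 0–8 or 0–960 min. Uncleaved targets were sequenced and normalised to depth and to weakly complementary targets. Three trials were pooled, and k3 was capped at 0.0001 min^-1. The pre-steady-state cleavage rate came from a burst-and-steady-state fit.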

| Sequence | pre-steady-state target cleavage rate |
| --- | --- |
| GGAGAGGAUACUAUACAACCUACUACCCA | 0.0052 ± 0.0025 |
| GGAGUGGUUACAAUACAACCUACUACCUCA | 0.00789 ± 0.0035 |
| GGAGUGGAUACUAUACAACCUACUACCCA | 0.00631 ± 0.0022 |
| GGAGACGAUACUAUUCAACCUACAACCUCA | 0.0024 ± 0.0017 |
| GGAGUGGUUACUAUACAACCUACUUCCUCA | 0.0027 ± 0.0013 |
| GGAGACCAUAGUAUACAUCCUACUACCUCA | 0.00617 ± 0.0032 |
| GGAGUGGAUACUAAACAACCUACUACCUGA | 0.00228 ± 0.0017 |
| GGAGUGGAUAUAUACAACCUACUACCUCA | 0.0139 ± 0.0066 |
| GGAGACGAUACUAUACAACCUACUACCAUCA | 0.00489 ± 0.002 |
| GGAGUGGUUACUAUACAACCUACUAGCUCA | 0.00221 ± 0.001 |
| GGAGAGGAUACUACUACAACCUACUACCUCA | 0.00619 ± 0.0042 |
| GGAGACGUAUCUAUACAACCUACUACCUCA | 0.00913 ± 0.0041 |
| GGAGAGGAUACUAUACAACCUACUACCUCA [g2:g25:cont:t1A] | 0.0912 ± 0.033 |
| GGAGACCUUAGAAUACAACCUACUACCUCA | 0.00613 ± 0.0038 |
| GGAGUGGAAACUAUACAUCCUACUACCUCA | 0.0101 ± 0.0045 |
| GGAGAGGAUACUAUACAACCUACUACCUA | 0.217 ± 0.081 |
| GGAGUGGAUACUAUACAAGCUACUACCACA | 0.0039 ± 0.0017 |
| GGAGACCAUUCUAUACAACCUACAACCUCA | 0.00312 ± 0.0031 |
| GGAGUGGAUAGUAUACAACCUACUACCUCA | 0.00712 ± 0.0031 |
| GGAGAGGAUACUAUACAACCUACAACCACA | 0.00436 ± 0.0017 |

| Sequence | pre-steady-state target cleavage rate |
| --- | --- |
| GGAGAGGAUACUAAACAACCUACUACCUGA | 0.00273 ± 0.0018 |
| GGAGAGGAUGCUAUACAACCUACUACCUCA | 0.00971 ± 0.006 |
| GGAGACGAUACUUAACAACCUACUACCUCA | 0.00683 ± 0.0038 |
| GGAGACCUUACUUAUACAACCUACUACCUCA | 0.00736 ± 0.0041 |
| GGAGACCAUUCUAUACAACCUAGUACCUCA | 0.00433 ± 0.0024 |
| GGAGACGAUACUAUACAACGUACUACCUGA | 0.0041 ± 0.0012 |
| GGAGAGGAUACUAUACAACCUUCUACCACA | 0.00468 ± 0.0021 |
| GGAGACCAUACUAUACAACUACUACCUCA | 0.00486 ± 0.0035 |
| GGAGACCUUACUAUACAACCUAGUACCUCA | 0.00384 ± 0.0019 |
| GGAGACCAUACUAUACUACCUACUACGUCA | 0.0039 ± 0.0028 |
| GGAGACCUAUGUAGUACAACCUACUACCUCA | 0.00368 ± 0.0031 |
| GGAGACGAUACUAUACAAGCUACUUCCUCA | 0.00404 ± 0.0021 |
| GGAGUGGAUACUAUUCAUCCUACUACCUCA | 0.0078 ± 0.0036 |
| GGAGUGGAUAGUAUACAACGUACUACCUCA | 0.00231 ± 0.0021 |
| GGAGAGGCUACUAUACAACCUACUACCUCA | 0.0629 ± 0.022 |
| GGAGUGGAUACUAUACAACCUAUACCUCA | 0.00334 ± 0.0019 |
| GGAGACGAUACUUAUCAACCUACUACCUCA | 0.00522 ± 0.0041 |
| GGAGACCUUACUAUACAACCUACUAGCCUCA | 0.00471 ± 0.0044 |
| GGAGUGGAUACUAAACAUCCUACUACCUCA | 0.0059 ± 0.0024 |
